Measured values as given in PubChem BioAssay AID2599 (Sanford-Burnham Center for Chemical Genomics, 2010).
Out of some 330,000 compounds screened, about 5,800 (1.8%) were called active.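 Rule for the calls: active = inhibition above about 50% at the single tested dose (limit read from the data); inactive = the rest.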 The sample as a whole holds a higher share of actives than the screen did.

biological target: Sentrin-specific protease 6 (Homo sapiens) (UniProt Q9GZR1); assay: SENP6 protease inhibitors, primary screen, biochemical, luminescence, uHTS (AID 2599); details: Recombinant SENP6 catalytic domain, aminoluciferin luminescence; at 10 µM; stronger effect = higher value;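 note: plate controls were DMSO wells with enzyme for no effect and DMSO wells lacking enzyme for full effect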
Sequence (Q9GZR1 628-1112 limits assumed): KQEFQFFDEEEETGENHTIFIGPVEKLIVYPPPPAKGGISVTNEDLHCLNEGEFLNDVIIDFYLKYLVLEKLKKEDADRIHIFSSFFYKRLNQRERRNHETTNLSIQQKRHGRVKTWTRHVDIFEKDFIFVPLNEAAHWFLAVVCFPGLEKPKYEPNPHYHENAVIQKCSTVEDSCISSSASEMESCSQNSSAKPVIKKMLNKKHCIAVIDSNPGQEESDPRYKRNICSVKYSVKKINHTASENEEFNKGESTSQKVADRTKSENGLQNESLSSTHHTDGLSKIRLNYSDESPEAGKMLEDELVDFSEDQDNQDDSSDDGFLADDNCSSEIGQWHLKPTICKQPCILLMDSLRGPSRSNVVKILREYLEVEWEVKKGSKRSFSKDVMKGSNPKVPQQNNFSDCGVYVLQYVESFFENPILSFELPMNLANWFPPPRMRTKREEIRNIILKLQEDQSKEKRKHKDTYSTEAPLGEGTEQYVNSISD

inhibition, active:
O=C(N/N=C/c1cccnc1)c1cc2ccccc2cc1O 54.6%
O=C(OCc1ccccc1F)c1ccc2c(c1)OCCO2 95.5%
O=C(Nc1ccncc1)c1cc2ccccc2o1 63.5%
COc1ccc(C(=O)Nc2ccccc2C(=O)N/N=C/c2ccccc2OC)cc1 66.7%
Brc1ccc2nc(N3CCCC3)sc2c1 75.4%
CNC(C)C#Cc1ccc2sc3cc(OC)c(OC)cc3c(=O)c2c1 (stereo unspecified) 78.2%
C=CCOc1ccc(/C=C2\SC(=S)N(CCC(=O)O)C2=O)cc1 100%
COc1cccc(C(=O)Nc2nc3ccc(S(C)(=O)=O)cc3s2)c1 89.1%
O=C(O)c1ccc(N/N=C/c2ccc3ncccc3c2)cc1 101%
C/C(=N\Nc1nc2ccccc2[nH]1)c1cccs1 60.7%
CCC(=O)Nc1ccc2nn(-c3ccc(F)cc3)nc2c1 76.9%
COc1ccc(NC(=O)Nc2cccc3cccnc23)cc1 80.7%
Fc1ccccc1-c1cc2cc3c(cc2cn1)OCO3 75.8%
Oc1ccc(N=Cc2sc3ccccc3c2Cl)cc1 65.7%
Cn1c(-c2ccco2)nc2cc3ccccc3cc21 98.6%
CSc1ccc(/C=N/NC(=O)c2cccc(Cl)c2)cc1 94.4%
Cc1sc(NC(=O)c2ccc3ncsc3c2)c(C(N)=O)c1C 71.4%

inhibition, inactive:
CCCN1C(=O)C(Cc2nc3ccccc3c(=O)n2-c2ccccc2)c2cc(C)ccc21 (stereo unspecified) -13.2%
COc1cc2ccccc2cc1C(=O)Nc1ccncc1 -5.66%
C=CCOc1ccc(C2/C(=C(\O)c3c(C)[nH]c(C(=O)OC)c3C)C(=O)C(=O)N2CCN(C)C)cc1 (stereo unspecified) 9.74%
CC1(C)C2CCC13CS(=O)(=O)NC3C2 (stereo unspecified) -8.89%
CCCc1ccc(-c2c(C)sc(NC(=O)c3ccnn3C)c2C#N)cc1 -0.479%
CN(CC(=O)Nc1ccc(Cl)cc1)CC(=O)Nc1cccc2ccccc12 -2.99%
O=C(Nc1ccc(N2CCOCC2)cc1)c1cccc(S(=O)(=O)N2CCOCC2)c1 -0.135%
N=c1oc2ccccc2cc1C(=O)NCc1ccccc1 -3.97%
Cc1ccc(N2C(=O)C3C4C=CC(CC4)C3C2=O)cc1Cl (stereo unspecified) 14.5%
O=C(Nn1cnc2ccccc2c1=O)c1ccccc1 -4.91%
O=C(CCNC(=O)c1ccccc1)Nc1nc2ccccc2s1 -6.27%
Cc1ccc(S(=O)(=O)N2CCN(c3ncnc4ccccc34)CC2)cc1 -8.22%
CC(C)CCNC(=O)CC1C(=O)N(Cc2ccccc2)C(C)c2nc3ccccc3n21 (stereo unspecified) -1.07%
O=C(NC1CCCCC1)c1ccc(-c2ccc(Cl)cc2)o1 -2.51%
CC1(C)Cc2c(sc3nc4n(c(=N)c23)CCCCC4)CO1 -4.65%
Fc1ccc2nc(Nc3nc4c(s3)CCCC4)sc2c1 34.4%
N=c1c2c3c(sc2ncn1CCCN1CCOCC1)CCCCC3 3.22%
CCCCN(CC)CCNC(=O)CCNC(=O)Cn1ccc2ccccc2c1=O -9.66%
COc1ccccc1C(=O)NCCC(=O)NC(C)CCc1ccccc1 (stereo unspecified) -4.44%
O=S(=O)(Nc1ccc2nc(N3CCOCC3)sc2c1)c1ccccc1 -2.51%
COc1ccc(/C=C2\CCc3ccccc3C2=O)c(OC)c1OC -14.7%
COC(=O)c1ccc(Oc2nc(NC(C)C)nc(SC)n2)cc1 -13.9%
CCOC(=O)C1C(=O)NCC1c1ccccc1 (stereo unspecified) -10.2%
OC(CN=c1sc2ccccc2n1CC(O)COc1ccccc1)COc1ccccc1 (stereo unspecified) -0.866%
CCOC(=O)/C(C#N)=C/c1ccc(N2CCN(Cc3ccccc3)CC2)cc1 -1.35%
O=C(N/N=C\c1cccnc1)c1cc(-c2ccccc2)nc2c(Cl)cccc12 -10.9%
Nn1c(Cc2cccc3ccccc23)nnc1SCC(=O)N1CC(=O)Nc2ccccc21 -14.3%
Cc1c(NC(=O)CSCc2ccccc2)cccc1C(=O)O 9.84%
COCCCNC(=O)CN1CCN(Cc2ccccc2Cl)C1=O -5.23%
CCCn1c(CCNc2nc(-c3ccc(OC)cc3)cs2)nc2ccccc21 1.04%
COc1c(C=O)c(CCN(C)C(=O)c2ccc(F)cc2)cc2c1OCO2 -13.8%
O=C(c1cccc(F)c1)N1CCN(c2ccc([N+](=O)[O-])c3cccnc23)CC1 13.7%
O=C(CN1C(=O)CC(c2ccccc2)=Nc2ccccc21)NC1CCCCC1 -12%
CCCc1nc2ccccc2c(=O)n1/N=C/c1ccc(O)c(O)c1 -27.3%
Cc1cc(NC(=O)CN2C(=O)NC(CC(C)C)C2=O)no1 (stereo unspecified) -8.76%
CCN1CCN(C(=O)/C=C\C(=O)O)CC1 -13.9%
O=C(CSC(=S)N1CCOCC1)c1cc(Br)cc(Br)c1O -12.1%
O=C(Nc1nnc(Cc2ccccc2)s1)c1cnccn1 -4.43%
Cc1noc(C)c1/C=N/Nc1ccc2ccccc2n1 -42.7%
Cc1ccc(C)c(S(=O)(=O)N2CCN(C(=O)Nc3ccccc3)CC2)c1 -12.7%
Cc1ccc(SC(CC(=O)c2ccc(C(C)(C)C)cc2)C(=O)O)cc1 (stereo unspecified) -11.7%
Cc1ccc(NS(=O)(=O)c2cccs2)cc1S(=O)(=O)N1CCCCCC1 -3.66%
CCCc1nc(N2CCN(C)CC2)c2sc(=S)n(-c3ccccc3)c2n1 8.07%
O=C(NCCS(=O)(=O)N1CCN(c2ccccc2)CC1)c1ccco1 6.25%
CC(C)Sc1ncnc2c1cnn2-c1ccccc1 38.9%
CC(NC(=O)COC(=O)c1ccc2c(c1)OCO2)c1ccccc1 (stereo unspecified) -2.95%
O=C(NCCS(=O)(=O)NCc1ccc(Cl)cc1)c1ccccc1 -0.893%
Cc1nc(NC(CC(C)C)C(=O)O)c2nc(C)oc2n1 (stereo unspecified) 7.07%
CCCCC(CC)CNC(=O)C(=O)C1C(=O)Nc2ccccc21 (stereo unspecified) -18.1%
O=C(Nc1ccnn1C1CCN(Cc2cccc(OCCO)c2)CC1)C1CCCC1 -17.8%
Cc1ccc(-c2cn(S(=O)(=O)c3cccc([N+](=O)[O-])c3)nc2N)cc1 -7.28%
Cc1ccc(NC(=O)CN(C)CC(=O)Nc2cccc(F)c2)cc1[N+](=O)[O-] -3.74%
CCOC(=O)c1cc2cc3ccccc3cc2oc1=O 13.2%
COc1ccc(N2CCN(C(=O)/C(C#N)=C/c3ccccc3)CC2)cc1 1.08%
CCN(CC)S(=O)(=O)c1ccc(N2CCOCC2)c(NC(=O)C2CSC3(C)CCC(=O)N23)c1 (stereo unspecified) 4.82%
CCC(CO)Oc1cc(NC(=O)c2cccc3ccccc23)c2ncn(C(C)C)c2c1 (stereo unspecified) -4.87%
COc1ccc(NC(=O)CS(=O)(=O)c2ccccc2)cc1 13.2%
CN(C(=O)c1ccccc1)c1nccnc1C#N 11.5%
Oc1ccc(C2Nc3cccc4cccc(c34)N2)cc1 15.2%
CC(C)n1c(NCc2c[nH]c3ccccc23)nc2ccccc21 9.71%
CCNC(=O)NNC(=O)C1CC(c2cccs2)=NO1 (stereo unspecified) -11.1%
O=C(COc1ccc([N+](=O)[O-])cc1Cl)Nc1ccc2[nH]c(=O)[nH]c2c1 -8.3%
C/C(=C\C(=O)c1cccnc1)Nc1ccc(C)c(C)c1 6.26%
CS(=O)(=O)n1nc(-c2ccco2)nc1N 12.1%
Cc1ccc2c(c1)N(C(=O)CCC(=O)N1CCc3ccccc3C1)CCO2 10.2%
CC1CN(C(=S)Nc2cccc(F)c2)CC(C)O1 (stereo unspecified) 15.9%
CCOC(=O)N1CCN(C(=O)COc2ccc3oc4c(c3c2)CCCC4)CC1 1.75%
CCN(CC)S(=O)(=O)c1ccc(N2CC(C(=O)NCc3cccnc3)CC2=O)cc1 (stereo unspecified) -2.04%
Cc1ccc(/C=C(\C#N)C(=O)Nc2cccc3ncccc23)o1 -57.2%
O=C(c1ccc(S(=O)(=O)c2ccccc2)cc1)N1CCCCCC1 -8.79%
Cc1ccc(NC(=O)c2cc(-c3ccccc3O)n[nH]2)cc1C -12.4%
CCn1c(=S)sc2c(=O)n(CC(=O)Nc3cccc(Br)c3)c(C)nc21 3.55%
CCN(CC)CCCNC(=O)COc1ccc2oc3c(c2c1)CCCC3 -9.52%
Cc1ccc(F)c(NC(=O)CCOc2ccccc2C)c1 5.27%
CCc1ccc(NC(=O)COC(=O)c2cccs2)cc1 8.32%
CN(CC1CCCN(CCc2cccc(C(F)(F)F)c2)C1)C(=O)c1ccc2nc[nH]c2c1 (stereo unspecified) -6.57%
COc1cc(C(=O)NCC2(c3ccccc3)CCCC2)ccc1OC(C)C 2.81%
CCOC(=O)C1(Cc2ccccc2C(F)(F)F)CCN(C(=O)c2cc(C)n(C)n2)CC1 -1.7%
O=C(O)c1ccc(/C=C2\SC(=S)N(NC(=O)c3ccc(Br)cc3)C2=O)cc1 -7.64%
